High-throughput results from PubChem.
SW480 rereplic: induces DNA re-replication in SW480 colon adenocarcinoma cells | SW480 DNA re-replication, Hoechst DNA content imaging, 48 h | Potency, µM (doses to about 46.1 µM), for inactives: at the highest dose re-replication activation, most hits filed as activators | actives 1.8% (n = 340,000) | AID 624297; note: % of control where 0% means no effect; nearly all actives have a fitted effect of over 55% in size
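SW480 cells exposed to compounds for 48 hr at 37 C, 5% CO2, then Hoechst-stained 40 min. Nuclear DNA content imaged by fluorescence scanning (405 nm excitation, 500-530 nm emission); re-replication scored as increased high-intensity nuclei.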
MCF10A rerep: induces DNA re-replication in MCF 10a normal breast cells. Potency, µM (top dose mostly 46.1 µM), for inactives: top-dose activity, positive = re-replication, actives largely listed as activators. actives 2.9% (n = 350,000). MCF 10A DNA re-replication, Hoechst nuclear intensity, 48 h. AID 624296; note: % of control where 0% means no effect; nearly all actives have a fitted effect of over 50% in size
KB-V1 cytotox: KB-V1 MDR subline cytotoxicity; KB-V1 MDR cells viability, CellTiter-Glo, 72 h; Potency, µM (doses to about 46.1 µM), hits mostly cytotoxic; actives 3.4% (n = 400,000); AID 1347076; note: % is set by controls: 0 for no effect and ±100 for the full control effect; nearly all actives have a fitted effect of over 60% in size
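KB-V1 cells (P-gp-expressing MDR subline of KB-3-1) in phenol-red-free DMEM with 10% FBS were exposed to library compounds over a concentration series for 72 h at 37 degrees C. Viability read by CellTiter-Glo luminescence; concentration-effect curves fitted after normalization.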
ELG1 repair inh: inhibitors of ELG1-dependent DNA repair in HEK293T cells; HEK293T ELG1-luciferase reporter, luminescence, 16 h; DNA damage induced by 5-fluorouridine; actives 2.3% (n = 330,000); Potency, µM (titrated, usually from 46.1 µM), for the others: at the top dose activity change, negative = inhibition, hits mostly inhibitors; note: % is set by controls: 0 for no effect and ±100 for the full control effect; nearly all actives have a fitted effect of over 55% in size
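Step one: seed 2,000 cells per well. Step two: pin-transfer compound or DMSO alongside 5-fluorouridine. Step three: incubate 16 hr, 37 °C, 5% CO2. Step four: add ONE-Glo, wait 30 min, read luminescence.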
KB-3-1 tox: KB-3-1 parental cell cytotoxicity; KB-3-1 viability, CellTiter-Glo ATP luminescence, 72 h; Potency, µM (doses to about 46.1 µM), most hits filed as cytotoxic; actives 1.4% (n = 400,000); AID 1347075; note: % is set by controls: 0 for no effect and ±100 for the full control effect; nearly all actives have a fitted effect of over 60% in size
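KB-3-1 parental drug-naive adenocarcinoma cells in DMEM/10% FBS, incubated 72 h at 37 C with pin-transferred compounds across a concentration series. Viability by CellTiter-Glo luminescence; concentration-response curves fitted after normalization.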
Numbers without * were called inactive; i = inactive; u = inconclusive; x = no result given; [ ] = another dose, or the depositor's remark. Rows were chosen to be rich in hits. Some 8.1% of all compounds tested hit in one or more screens of this group. Calls come from the whole dose curve; as a rule, active = well fitted curve in the direction sought with a large enough effect; inconclusive = small, poorly fitted or top-dose-only effect, or another doubt; inactive = no such curve, though single readings can be large; an effect the other way counts as inactive or inconclusive. Potency is the fitted concentration of half-maximal effect.

SMILES	SW480 rereplic	MCF10A rerep	KB-V1 cytotox	ELG1 repair inh	KB-3-1 tox
COc1ccccc1CNn1c(-c2cccc(C)c2)nc2ccccc2c1=O	-4%	14%	23µM*	u	i
O=C(NNc1ccc(O)cc1)c1ccc(Br)cc1	-40%	u	i	5.8µM*	i
O=C(NCc1ccccc1)C(c1cc2ccccc2o1)n1c(=O)c(-c2cc3ccccc3[nH]2)nc2ccccc21 (configuration not stated)	x	x	i	x	i
COc1ccc2nc(NC(=O)CSc3nc(C)cc(=O)[nH]3)sc2c1	1%	0%	i	26%	i
Cc1noc(C)c1CSc1ccccc1C(=O)N1CCN(c2ccccc2)CC1	-5%[9.22 µM]	u	i	u	i
Cc1ccc(NC(=O)CN2CCSc3ccc(S(=O)(=O)N4CCCC4)cc32)cc1	x	x	12µM*	x	i
Nc1ncnc2c1ncn2-c1ccccc1Cl	-4%	1%	i	x	i
COc1ccc(CCNC(=O)c2ccc(Cl)c(S(=O)(=O)N(C)c3ccccc3)c2)cc1	4%	10%	i	16µM*	i
Cc1oc(-c2ccc(Cl)cc2)cc1C(=O)/C(C#N)=C/Nc1ccccc1	2%	13µM*	i	1%	i
O=C(Nc1cccc(Cl)c1)C1CC1c1ccccc1 (configuration not stated)	-71%	15%	i	x	i
CSCC[C@H](NC(=O)OC(C)(C)C)c1nnc(SCc2ccccc2)o1	6%	6%	9.2µM*	u	u
O=C(O)c1ccc(NC2=Nc3cccc4cccc2c34)cc1	u	-2%	15µM*	u	u
COCCn1c(C)cc(C(=O)COC(=O)c2[nH]c(C)c(C(C)=O)c2C)c1C	-10%	0%	4.1µM*	u	u
NS(=O)(=O)c1ccc(CNC(=S)Nc2cc(S(=O)(=O)N3CCOCC3)ccc2Cl)cc1	-12%	2%	i	x	i
O=C(Nc1ccc([N+](=O)[O-])cc1)Nc1nc(-c2ccc(Cl)s2)cs1	-45%	2.9µM*	u	10µM*	2.9µM*
c1ccc(-c2c[n+]3c(n2-c2ccccc2)SCC3)cc1	21%	12%	u	u	3.3µM*
COc1ccc(Cn2c(O)c(/C=N/NC(=O)c3cccnc3)c3ccccc3c2=O)cc1	u	u	i	18µM*	i
CC1(C)CC(=O)C=C(NC2CCCC(O)C2)C1 (configuration not stated)	-1%	u	i	14%	i
O=C(O)c1ccc(-n2ccnc2)c([N+](=O)[O-])c1	1%	-7%	u	20%	i
O=C(Nc1csc([N+](=O)[O-])c1)Nc1ccccc1Cl	13%	12µM*	u	-13%	i
CCCCOCCOCCOCc1cc2c(cc1CCC)OCO2	-1%	1%	x	x	x
COc1ccc(/C=C2\SC(=S)N(CC(=O)N(C)C3CCS(=O)(=O)C3)C2=O)cc1 (configuration not stated)	u	21µM*	i	9%	i
CCc1nc2c(OCCn3cccc3)cccn2c1N(C)C(=O)C1CC1	x	x	i	x	i
O=[N+]([O-])c1cccc(CON=Cc2ccccc2O)c1	x	x	i	x	i
Cc1cc(-c2nc3ccccc3o2)c2ccccc2n1	7%	5%	13µM*	0%	i
SMILES	SW480 rereplic	MCF10A rerep	KB-V1 cytotox	ELG1 repair inh	KB-3-1 tox
COc1ccc(-c2nnc(CSc3nc4ccccc4c(=O)n3CC(C)C)o2)cc1OC	3%	-1%	21µM*	u	i
CC(C)CC(NC(=O)C1CCCCC1)C(=O)Nc1cccc(C(F)(F)F)c1 (configuration not stated)	x	x	i	x	i
O=C(Cc1cccs1)N1CCN(c2nc(-c3ccc(Cl)cc3)cs2)CC1	11%	26%	8.2µM*	u	i
Cc1cc(C(=O)NCCc2ccc(S(N)(=O)=O)cc2)no1	-20%	-17%	i	0%	i
CC(N)C(=O)NC(C(=O)NC(C)C(=O)Nc1cccc2ccccc12)C(C)C (configuration not stated)	x	x	i	x	i
CCc1c(C#N)c(SCCC(=O)Nc2ccc(OC)cc2)nc2c1C(=O)CC(C)(C)C2	5%	14%	u	u	i
CN(C)S(=O)(=O)N1CCC(Oc2ccc(C(=O)N3C[C@@H]4CCC[C@H]3C4)cc2)CC1	4%	5%	9.2µM*	x	i
CCCCN(Cc1ccc(C(=O)N[C@H](C(=O)O)C(C)C)cc1)C(=O)C(c1ccccc1)c1ccccc1	-9%[9.22 µM]	-4%	i	x	i
Cc1ccnc(NC(=O)N2CCN(c3cccc(C(F)(F)F)c3)CC2)c1	x	x	u	x	i
Cc1ccc(S(=O)(=O)Nc2ccc3c4c(cccc24)CC3)c(C)c1	u	u	21µM*	x	u
CC1(C)OC2CC3C4CC(F)C5=CC(=O)C=CC5(C)C4(F)C(O)CC3(C)C2(C(=O)CO)O1 (configuration not stated)	-3%	1%	i	u	i
COc1ccc(OC)c(/C=N/NC(=O)c2cc3c(OC)cccc3[nH]2)c1	27%	u	i	0%	i
COC(=O)CCC(=O)c1ccn(S(=O)(=O)c2ccccc2)c1	-6%	-7%	i	14%	i
Cc1cc(C)c2nc(SCC(=O)N3CC(=O)Nc4ccccc43)c(C#N)cc2c1	1.3µM*	0.82µM*	0.73µM*	u	0.65µM*
CC(=O)Nc1cccc(-c2ccnc3c2CC(C)(C(=O)Nc2cccc(Oc4ccccc4)c2)O3)c1 (configuration not stated)	x	x	21µM*	x	u
CCOc1ccc(OCC)c(-c2c(=O)n(OCc3ccccc3C(=O)OC)c3ccccc3[n+]2[O-])c1	0%	4%	3.7µM*	u	i
N/C(=N\OC(=O)CCc1ccccc1)c1ccc(Br)cc1	-4%	-1%	i	7%	i
O=C(CC1(O)C(=O)N(Cc2ccccc2)c2ccccc21)c1ccncc1 (configuration not stated)	-1%[9.22 µM]	u	i	2%	u
CCOc1ccc(CCNC(=O)c2cccc(-n3c(C)nc4cccnc43)c2)cc1	x	x	u	x	i
C[C@@H]1CCCCO[C@H](CN(C)C(=O)Nc2ccc(F)cc2)[C@@H](C)CN([C@H](C)CO)C(=O)c2cc(N(C)C)ccc2O1	x	x	i	x	i
CCOC(=O)c1cnc2ccc(OCC)cc2c1NCc1ccccc1OC	27%	u	7.3µM*	u	u
Cc1csc(NC(=O)CCCSc2nc3ccccc3s2)n1	-4%	18µM*	u	u	i
CC1Cn2c(nnc2-c2ccc(F)cc2)S1 (configuration not stated)	-9%	12%	i	8%	i
COC(=O)C1=C(C)NC(=O)NC1c1ccc(OC)c(OC)c1 (configuration not stated)	x	x	u	x	i
